# Compound activity deposited in PubChem BioAssay by National Center for Advancing Translational Sciences (NCATS).
# Rows were chosen to be rich in hits. Some 8% of all compounds tested hit in one or more screens of this group.
# HCMV antiviral: blocks human cytomegalovirus replication; AID 1259415; activity change, negative = inhibition, % at 57.5 µM; 410,000 compounds, 4.5% hits; HFF cells, HCMV-luciferase reporter, 72 h; stronger effect = lower value; in the data active means activity change below about -60%; inconclusive means no clear call, values can overlap the other calls; inactive means above about -39%; further: on the % scale 0 is the no-effect control and ±100 the full control effect
#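 Screen run at 2 compound doses on HFFs infected with reporter HCMV, MOI 1 PFU/cell. Luciferase activity from cell lysates at 72 h post infection gave inhibition relative to buffer-only and Salinomycin wells.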
# HCV inh: inhibitors of hepatitis C virus infection; Huh7.5.1 HCVcc-Cre infection, luciferase reporter, 44 h; Potency, µM (titrated, usually from 41.8 µM), inactives show top-dose activity change, negative = inhibition, usual class: inhibitors; 340,000 compounds, 3.4% hits; AID 651820; active means well fitted inhibition curve with a large enough effect; inconclusive means small, poorly fitted or top-dose-only effect, or another doubt; inactive means no such curve, though single readings can be large or run the other way; further: potency means the concentration at half of the fitted maximal effect; on the % scale 0 is the no-effect control and ±100 the full control effect
#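 Cells seeded at 1,000/well and cultured 4 h, then compounds added followed by HCVcc-Cre virus (~0.5 moi). After 44 h further culture, luciferase substrate was added, plates held 15 min at room temperature, and luminescence read for 15 sec.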
# SARS PLP yeast: inhibitors of SARS-CoV papain-like protease in yeast; 330,000 compounds, 0.19% hits; Potency, µM (highest dose often 32.9 µM), inactives show at the highest dose activity, positive = growth rescue, hits mostly activators; S. cerevisiae expressing SARS-CoV PLpro, growth rescue; calls by dose curve; further: potency means the concentration at half of the fitted maximal effect; 0% is about no effect; nearly all actives have a fitted effect of over 55% in size
# Lassa entry inh: inhibitors of Lassa virus binding or cell entry. 300,000 compounds, 1.2% hits. Potency, µM (highest dose often 37.9 µM), for the others: at the top dose activity change, negative = inhibition, most hits filed as inhibitors. Lassa virus pseudotype entry inhibition, cell reporter. AID 540256; calls by dose curve; tested in HEK293 cells; further: potency means the concentration at half of the fitted maximal effect; on the % scale 0 is the no-effect control and ±100 the full control effect; nearly all actives have a fitted effect of over 50% in size
# Marburg entry inh: Marburg virus entry inhibition; Marburg virus pseudotyped entry inhibition, cell reporter; Potency, µM (titrated, usually from 37.8 µM), inactives show top-dose activity change, negative = inhibition, usual class: inhibitors; 300,000 compounds, 1.8% hits; calls by dose curve; tested in HEK293 cells; further: potency means the concentration at half of the fitted maximal effect; on the % scale 0 is the no-effect control and ±100 the full control effect
# FMDV antiviral: foot and mouth disease virus antiviral activity; AID 1159524; Potency, µM (top dose mostly 57.9 µM), without a hit: at the highest dose activity change, negative = inhibition, most hits filed as inhibitors; FMDV antiviral cell-based qHTS; 410,000 compounds, 1.2% hits; calls by dose curve; tested in HEK293T cells; further: read-out not given here; potency means the concentration at half of the fitted maximal effect; on the % scale 0 is the no-effect control and ±100 the full control effect; nearly all actives have a fitted effect of over 45% in size
# * = called active by the depositor; ? = inconclusive; . = no result given; [ ] = remark or other dose.
SMILES,HCMV antiviral,HCV inh,SARS PLP yeast,Lassa entry inh,Marburg entry inh,FMDV antiviral
COc1ccc(CN2CCCC(c3nc(-c4ccncc4)ncc3-c3ccccc3C)C2)c(OC)c1 (stereo not given),.,.,.,.,.,-8%
C=C[C@H]1CN2CC[C@H]1C[C@H]2[C@H](OC(=O)OCC)c1ccnc2ccc(OC)cc12,.,.,.,.,.,-15%
CCOCCCn1c(C)nc2c[n+](CC(=O)c3ccc4ccccc4c3)cc(Br)c21,-37,4%,1%,-10%,-34%,0%
O=c1c(Cl)c(Cl)cnn1Cc1nnc(-c2ccccc2Br)o1,-99*,?,-11%,-17%[46.1 µM],?,?
Cc1[nH]c2ccccc2c1C(c1ccccn1)N1CCCC1 (stereo not given),-39,-9%,-4%,-1%,-15%[46.1 µM],-8%
COc1ccc(Nc2nc(N)nc(CSC(=S)N3CCCCC3C)n2)cc1 (stereo not given),-63*,?,13%,7.1µM*,?,-25%
OC(Cc1ccnc2ccccc12)C(Cl)(Cl)Cl (stereo not given),-80*,11µM*,.,?,?,?
COc1ccccc1-n1cnc2c(c1=O)c1nc3ccccc3nc1n2-c1ccc(C)cc1,-87*,?,-47%,9%,-3%,-15%
COc1ccc(C)cc1S(=O)(=O)Nc1cccc(-c2ccc(N3CCCCCC3)nn2)c1,-18,10µM*,-4%,.,.,8%
CC(=O)Nc1cc(-c2cccnc2)cn2c(-c3cccc(C(F)(F)F)c3)cnc12,-62*,.,.,.,.,-12%
COCCCNCCCCOc1ccc(Br)cc1Cl,?,10µM*,-11%,?,?,-23%
COc1cccc(CNC(=O)CSC2=Nc3ccccc3C3=NC(C(C)C)C(=O)N23)c1 (stereo not given),-5,.,.,-2%[46.1 µM],.,-2%
Cc1ccc(-c2csc(NC(=O)CN3CCOCC3)n2)cc1,?,?,3%,?,?,-12%
Cc1ccccc1/C(N)=N/OC(=O)c1ccc(F)cc1,-90*,?,-3%,.,.,8%
CCc1c(C)nc(SCc2nc(-c3ccccc3C)no2)[nH]c1=O,-9,.,.,-6%[46.1 µM],.,-12%
NS(=O)(=O)c1ccc(Nc2nc(-c3cccc([N+](=O)[O-])c3)cs2)cc1,?,25µM*,0%,-13%[46.1 µM],-30%[46.1 µM],?
COc1ccc(OCC(=O)Nc2ccc(-c3nc4cc(C)cc(C)c4o3)cc2)cc1,46,.,.,23%[46.1 µM],.,39%
CCC1=Nc2cc(C(=O)NCc3ccco3)ccc2Sc2ccccc21,-3,?,-32%,?,-13%,7%
COCCOc1ccc(C(F)(F)F)cc1NC(=O)c1ccccc1,13,-5%,-5%,?,17%,8%
CCCSc1nnc(-c2cccc(S(=O)(=O)N(C)C)c2)n1-c1cc(OC)ccc1OC,-62*,-10%,-8%,-5%,-3%,16%
CCCCCCN1C[C@@H](n2cc(-c3ccc(F)cc3)nn2)[C@H](O)C[C@H]1c1ccccc1,.,.,.,.,16µM*,.
COc1cc(CN2CCN(Cc3ccc([N+](=O)[O-])cc3)CC2)c([N+](=O)[O-])cc1OC,-76*,-4%,-1%,.,.,?
Cc1ccccc1NC(=O)CSc1nc2ccc(NC(=O)c3ccccc3)cc2s1,-5,.,.,7%[46.1 µM],11%[46.1 µM],-14%
O=C(CCl)Nc1cc(SCC(O)CO)cc([N+](=O)[O-])c1 (stereo not given),-99*,1.6µM*,4%,?,?,14µM*
COc1ccccc1CCNC(=O)C(C)n1nc(C)c2c(C)n(-c3ccccc3)nc2c1=O (stereo not given),-13,-3%,5%,.,.,-27%
SMILES,HCMV antiviral,HCV inh,SARS PLP yeast,Lassa entry inh,Marburg entry inh,FMDV antiviral
Oc1ccc(NC(=S)N=Nc2c(O)[nH]c3ccc(Br)cc23)cc1,-91*,-14%,1%,11µM*,?,-19%
COc1ccc(/C=C/C(=O)N2CCC(C(N)=O)CC2)cc1S(=O)(=O)N1CCOCC1,-4,20%,2%,?,-2%,22%
O=C(OC1CCOC1=O)c1ccccc1C(=O)c1ccc(Cl)c([N+](=O)[O-])c1 (stereo not given),.,11µM*,-3%,.,.,-29%
COc1ccc2ccc(=O)oc2c1CC(=O)C(C)C,1,4.5µM*,-6%,.,.,-10%
CCOC(=O)C1CCCN(C(=O)C2CCCN(S(=O)(=O)c3ccc4c(c3)oc(=O)n4C)C2)C1 (stereo not given),-31,-19%,-1%,.,5%,-22%
O=C(COC(=O)c1cccc(S(=O)(=O)N2CCc3ccccc32)c1)NCc1ccco1,-96*,15%,-1%,1%,5%[46.1 µM],2%
Cc1ccc(-c2cc(Cc3ccccc3)c(=O)[nH]n2)cc1,117,-5%,0%,2.5µM*,1%,-9%
Cc1cc(OCC(=O)Nc2cccc(S(=O)(=O)N3CCCC3)c2)ccc1Cl,-13,?,1%,?,5µM*,0%
COc1ccc(/C=C/c2ccc3cccc(O)c3n2)c(OC)c1OC,-94*,-57%,-5%,.,.,-29%
Cc1ccc(C(=O)/C=C2\NCCNC2=O)cc1,73,6%,-5%,?,-29%,-8%
Clc1ccc2c(N/N=C/c3cccnc3)ccnc2c1,?,-21%,-3%,?,?,5%
O=c1c(-c2ccc(Cl)cc2)nc2cnc(N3CCOCC3)nc2n1C[C@H]1CCCO1,.,.,.,.,.,-11%
Fc1c(F)c(F)c(/C=N/NC(=S)Nc2cccnc2)c(F)c1F,-81*,?,0%,?,?,?
O=c1cc(-c2ccc(F)cc2F)[nH]c2ccccc12,.,1%[8.37 µM],17%,1%,5%,.
O=C(Nc1ccc(Oc2cccc(C(F)(F)F)c2)nc1)c1ccco1,-72*,10µM*,-4%,-20%,?,?
CCCCC[C@]12Cc3cc(OC)c(OC)cc3C(O1)c1c(cc(C)n(-c3ccccc3)c1=O)O2,.,.,9%[6.58 µM],.,.,.
CCOCCCNC(=S)N1CCN(c2nc(-c3ccc(F)cc3)cs2)CC1,-85*,11µM*,1%,.,.,?
CCCCC(=O)N(C)c1c(CC)nc2c(OCC3CCCCC3)cccn12,-64*,.,.,.,.,0%
CC(C)COc1ccc(C(=O)N[C@@H](CC(C)C)C(=O)O)cc1,.,.,.,.,27%,.
Cc1ccc(NC(=O)COc2ccc(CCO)cc2-n2nc3ccccc3n2)cc1C,?,13µM*,?,?,?,-18%
CC(C)=CCC/C(C)=C/CO/N=C1\C[C@@H](O)[C@@H](O)[C@@H]2[C@@H]3C(=O)N(Cc4ccc5c(c4)OCO5)C(=O)[C@@H]3CC[C@H]12,.,.,.,.,-44%[14.2 µM],.
COc1cc2c(cc1OC)CN(CC(=O)Nc1ccc(C)cc1)CC2,-32,-2%,16%,1%,?,-7%
